# PubChem BioAssay AID488890 (Southern Research Specialized Biocontainment Screening …, 2010)
# The whole screen tested about 320,000 compounds, of which about 1,300 (0.41%) were called active. Roughly 3% stayed inconclusive and do not appear here. How the calls were made is not given here. The list is a sample of the results. Entries with a potency or affinity are not part of this list.
# Test: growth inhibition of non-replicating M. tuberculosis (AID 488890);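 further: plate controls were DMSO cells for no effect and high antibiotic wells for full effect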
# Conditions: Mycobacterium tuberculosis non-replicating, at 25 µM, stronger effect = higher value
row,Structure (SMILES),inhibition [%]
1,CCc1ccc(C(=O)NCc2cnn(C)c2)s1,6.54
2,Cc1ccc(SCC(=O)O/N=C(\N)c2cccnc2)cc1,67.7
3,O=C(/C=C/Nc1ccc(Oc2ccccc2Cl)cc1)c1ccco1,61.8
4,Cc1cccc(-n2ccnc2SCC(=O)Nc2nccs2)c1,15.5
5,O=C(NCc1nc2ccccc2[nH]1)c1ccc([N+](=O)[O-])cc1,4.71
6,O=C(Cc1nc2ccccc2[nH]1)c1ccc([N+](=O)[O-])cc1,6.15
7,Cc1cc(C(=O)CN2C(=O)C(=O)N(Cc3ccco3)C2=O)c(C)n1CCc1ccccc1,54.3
8,Cc1ccnc(NC(=O)COc2ccc3oc4c(c3c2)CCCC4)c1,76.9
9,Cc1cccc(NC(=O)COc2ccc3oc4c(c3c2)CCCC4)n1,75.9
10,COc1ccc(CNC(=O)Nc2ccc([N+](=O)[O-])cc2)cc1,-6.85
11,O=C(NCCCn1ccnc1)c1ccc(Cl)c(S(=O)(=O)N2CCOCC2)c1,2.9
12,C/C(CC(=O)Nc1cccnc1)=N\NC(=O)C(=O)Nc1cccc(C)c1,6.84
13,CCOCCn1ccc2c(OCC(=O)Nc3ccccc3F)cccc2c1=O,4.93
14,Cc1ccc(OCCNC(=O)c2cccc(C)c2)cc1,49.8
15,COc1cccc(OCCNC(=O)c2cccc(OC)c2)c1,7.64
16,O=C(NCCOc1ccccc1)c1cc(C(=O)NCCOc2ccccc2)cc([N+](=O)[O-])c1,-6.28
17,COc1cccc(OCCNC(=O)c2ccc(C)cc2)c1,37.6
18,CCCN(C(=O)c1ccco1)c1nnc(-c2ccccc2C)s1,72.7
19,COc1cc(C(=O)N[C@H](C(=O)NC2CCCCCC2)C(C)C)cc(OC)c1OC,2.31
20,O=C(COC(=O)c1cc(Cl)ccc1O)Nc1ccc2c(c1)OCCO2,71.7
21,O=C(COC(=O)c1cccnc1Cl)c1ccc2c(c1)OCCO2,5.13
22,O=C(COC(=O)c1cc(Br)ccc1O)Nc1ccc2c(c1)OCCO2,76.5
23,Cc1ccc(C(=O)OCC(=O)Nc2ccc3c(c2)OCO3)c(O)c1,-15.4

row,Structure (SMILES),inhibition [%]
1,CC1=C(C(=O)OCc2ccccc2)C(c2ccc([N+](=O)[O-])cc2)NC(=O)N1 (stereo unspecified),8.66
2,Cc1ccc(-n2cc3c(=O)n(C)c(=O)n(C)c3c2)cc1C,13.7
3,COc1cc2[nH]c(=S)nc(NCc3cccs3)c2cc1OC,-37
4,COC(=O)c1ccc(NC(=O)NS(=O)(=O)c2ccc(C)cc2)cc1,16.8
5,CCOC(=O)CC(=O)Nc1ccc(C)cc1,60.5
6,CCOC(=O)c1ccc(NC(=O)CCC(=O)OC)cc1,3.53
7,CCOC(=O)c1ccc(S(=O)(=O)NNS(=O)(=O)c2ccc(C)cc2)cc1,3.23
8,COC(=O)C(C)NC(=O)c1ccc(C(C)(C)C)cc1 (stereo unspecified),-13.9
9,Cc1oc(-c2ccccc2F)nc1CS(=O)(=O)CC(=O)NCCCc1ccccc1,-19.5
10,Cc1ccc(C(C)NC(=O)c2ccco2)cc1 (stereo unspecified),71.4
11,CCC(=O)C1CCCN(C(=O)CCc2nnc(-c3ccc4c(c3)OCO4)o2)C1 (stereo unspecified),-3.37
12,Oc1ccccc1N=N/C(=N/Nc1ccccc1O)c1ccccc1,22.9
13,O=C(O)c1ccccc1N=N/C(=N/Nc1cc(S(=O)(=O)O)ccc1O)c1ccccc1,-12.5
14,CC(=O)OC(C(=O)NC1CCCCC1)c1ccncc1 (stereo unspecified),-2.68
15,CSC1=NSC2=NC(=O)/C(=C/c3coc4ccccc4c3=O)C(=N)N12,-10.1
16,CSC1=NSC2=NC(=O)/C(=C\c3coc4ccccc4c3=O)C(=N)N12,-4.28
17,CCOc1ccc(Nc2ccc(N3C(=O)CCC3=O)cc2[N+](=O)[O-])cc1,7.14
18,Cc1sc(NC(=O)c2cccc(N3C(=O)CCC3=O)c2)nc1-c1ccccc1,-5.52
19,CCN(CC)S(=O)(=O)c1cccc(-c2nnc(SCC(=O)NC)n2N)c1,-7.59
20,COc1ccc(NC(=O)CCC(=O)c2cccs2)cc1Cl,1.43
21,COc1cc(NC(=O)C/C(C)=N/NC(=O)c2cccc(O)c2)c(OC)cc1Cl,45.4
22,COc1cc(NC(=O)C/C(C)=N/NC(=O)c2ccccn2)c(OC)cc1Cl,69.5
23,Cc1ccc(NC(=O)COC(=O)CCC(=O)c2cccs2)cc1C,59.8

row,Structure (SMILES),inhibition [%]
1,COc1ccc(NC(=O)CCC(=O)c2cccs2)c(OC)c1,-6.26
2,Cc1ccc(N/C=C/C(=O)c2cccs2)cc1C,35.6
3,Cc1ccc(NC(=O)CCC(=O)c2cccs2)cc1,8.3
4,Cc1ccc(NC(=O)COC(=O)CCC(=O)c2cccs2)cc1,69
5,O=C(CSc1n[nH]c(-c2ccc(S(=O)(=O)NC3CCCCC3)cc2)n1)N1CCCC1,12.1
6,O=C(CCc1nc2ccccc2c(=O)[nH]1)NCCN1C(=O)S/C(=C\c2ccccc2Cl)C1=O,7.97
7,O=c1c2ccccc2n(Cc2cccc(F)c2)c(=O)n1C1CCCC1,7.83
8,CC(C)C[C@@H](CN(N=O)[C@@H](Cc1ccccc1)CN(C)N=O)N(CCc1ccccc1)N=O,1.78
9,CCOc1ccc(N2C(=O)CC(NC3CCCCNC3=O)C2=O)cc1 (stereo unspecified),61.4
10,Cc1ccccc1NC(=O)Nc1ccccn1,1.67
11,COc1ccc(-c2cc(C(F)(F)F)nc(-n3ccnc3C)n2)cc1,31
12,O=C(COC(=O)CNS(=O)(=O)c1ccc(Br)cc1Cl)NC1CC1,-8.59
13,Cc1ccc(NC(=O)Cc2cccs2)cc1Cl,13.4
14,Cc1ccc(NC(=O)CCC(=O)c2cccs2)cc1F,14.5
15,O=C(Nc1ccc(Cl)cc1)c1cccs1,76.6
16,O=C(CCC(=O)c1cccs1)NCc1ccc(Cl)cc1,3.45
17,O=c1c2ccccc2ncn1CCCSc1ccc(Cl)cc1,72.5
18,O=C(c1ccccc1CCc1ccccc1)N1CCCC1,7.78
19,CCC(=O)Nc1ccc(Br)cn1,8.41
20,CCCCC(=O)Nc1ccc(Br)cn1,6.83
21,CCN(C(=O)COC(=O)c1cc([N+](=O)[O-])ccc1N1CCOCC1)C1CCS(=O)(=O)C1 (stereo unspecified),-18.3
22,Cc1nc2nc3c(c(=O)n2[nH]1)CCC3,-0.78
23,CC1CCc2c(nc3nc[nH]n3c2=O)C1 (stereo unspecified),14.7

row,Structure (SMILES),inhibition [%]
1,Cc1cccc(NC(=S)NCC(c2cccnc2)N2CCOCC2)c1C (stereo unspecified),-1.94
2,CCOc1ccc(N2C(=O)CC(N(CCc3ccc(OC)c(OC)c3)C(=O)/C=C/C(=O)O)C2=O)cc1 (stereo unspecified),16.4
3,COc1ccc(/C=C2/C(=O)N(c3ccccc3)N=C2C)cc1OC,1.07
4,COc1cc(/C=C2/SC(=S)N(C)C2=O)ccc1OC(=O)c1ccco1,31.5
5,COc1ccc(/C=C2/C(=O)N(c3ccccc3)N=C2C)cc1Br,1.11
6,COC(=O)c1ccc(N2NC(=O)/C(=C/c3ccc(OC)c(OC)c3)C2=O)cc1,14.3
7,CCOC(=O)COc1ccc(/C=C2/C(=O)NN(c3ccc(F)cc3)C2=O)cc1OC,79.2
8,COc1cc(/C=C2/C(=O)NN(c3ccc(Cl)cc3)C2=O)cc(OC)c1O,21.1
9,COc1cc(/C=C2/C(=O)NN(c3cccc(C)c3)C2=O)cc([N+](=O)[O-])c1O,10.2
10,COc1cc(/C=C2/SC(=O)NC2=O)ccc1OC(=O)c1ccco1,-7.07
11,CC1CCCN(CCCNC(=O)c2ccc(CS(=O)(=O)c3c(Cl)cccc3Cl)o2)C1 (stereo unspecified),0.97
12,C/C(=N\NC(=O)c1ccccc1NC(=O)c1ccc(Cl)cc1)c1ccncc1,14.5
13,Cn1nc(C(=O)N2CCN(S(=O)(=O)/C=C/c3ccccc3)CC2)c2ccccc2c1=O,1.67
14,CCC1C2Cn3c(nc4ccccc43)C1N(C)O2 (stereo unspecified),-9.29
15,CC1(C)CC(=O)C(C=NCCN2CCN(C(=O)CCl)CC2)=C(O)C1,28.9
16,CCOC(=O)c1sc(C)c(C(=O)NCCCN2CCOCC2)c1N,-1.46
17,COc1cc(CC(=O)OCC(=O)Nc2ccc(Cl)c(S(=O)(=O)N(C)C)c2)cc(OC)c1OC,16.7
18,Cc1ncc(CO)c(CNc2ccc(Oc3ccccc3)cc2)c1O,41.9
19,O=C(NCC1CCCO1)c1cc2c(s1)CCCC2 (stereo unspecified),5.26
20,CCC1CCc2sc(C(=O)NNC(=S)NCC3CCCO3)cc2C1 (stereo unspecified),23.3
21,CCC1CCc2sc(C(=O)NCc3ccccn3)cc2C1 (stereo unspecified),75.2
22,CC1CCc2sc(C(=O)NNC(=O)c3ccncc3)cc2C1 (stereo unspecified),71.2
23,CCOc1ccc(NC(=O)CCC(=O)NNC(=O)COc2ccc(C)cc2)cc1,-22.8

row,Structure (SMILES),inhibition [%]
1,CCOC(=O)c1c(C)[nH]c(C)c1C(=O)CSc1nncs1,-5.38
2,Cc1[nH]ccc(=O)c1OCC(=O)O,-4.62
3,COc1ccc(S(=O)(=O)N2CCN(c3ccc4nnc(-c5ccc(F)cc5)n4n3)CC2)cc1,24
4,CNC[C@H]1Oc2c(NS(=O)(=O)c3ccccc3)cccc2C(=O)N([C@H](C)CO)C[C@@H]1C,-8.41
5,CN(C(=O)CN1C(=O)S/C(=C\c2ccc(F)cc2)C1=O)C1CCS(=O)(=O)C1 (stereo unspecified),-4.74
6,COc1ccccc1CNC(=O)COc1ccccc1C,10
7,N=C(N)N=Nc1c(O)[nH]c2ccc(Br)cc12,46
8,Cc1occc1C(=O)N=Nc1c(O)[nH]c2ccc(Br)cc12,-11.3
9,O=C(Nc1ccc(Br)c(Br)c1)C1CCCO1 (stereo unspecified),40.5
10,Clc1ccc(N2CCN(Cc3ccco3)CC2)cc1,69.8
11,O=[N+]([O-])c1cc2c(cc1CN1CCN(c3ccc(F)cc3)CC1)OCO2,12.8
12,O=[N+]([O-])c1ccc(CN2CCN(c3ccc([N+](=O)[O-])cc3)CC2)cc1,73.8
13,O=[N+]([O-])c1ccccc1-c1ccc(CN2CCN(c3ccccc3)CC2)o1,36.3
14,O=[N+]([O-])c1ccc(N2CCN(c3ccc(F)cc3)CC2)cc1,24.2
15,O=[N+]([O-])c1ccc(N2CCN(Cc3ccc(Br)o3)CC2)cc1,78.8
16,Clc1ccc(N2CCN(Cc3ccc(Br)o3)CC2)cc1,75.9
17,O=[N+]([O-])c1cccc(-c2ccc(CN3CCN(c4ccccc4)CC3)o2)c1,36.7
18,Cc1cc(C)cc(NC(=O)Cn2c(=O)oc3cc(S(=O)(=O)N4CC(C)CC(C)C4)ccc32)c1 (stereo unspecified),12.4
19,COc1ccc(N/C(=N\c2nc(C)cc(C)n2)NC(C)=O)cc1OC,-5.13
